The whole screen tested about 5,500 compounds, of which about 2,000 (36%) were called active. Another 18% or so got no clear call; they are omitted. Rule as the data show it: active = normalized growth mostly below about 0.91 (no sharp cut-off); inconclusive = no clear call, values can overlap the other calls; inactive = mostly above about 0.92. Some of the results follow.
Experiment: chemical genetic growth profiling, strain panel (AID 1159580);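 also: tested at 20 µM; growth read once vehicle control cultures reached saturation at 30 °C; 1 = growth at the plate median or of vehicle wells; lower values mean less growth of the strain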
Conditions: growth OD

Measured: normalized growth

CN1C2CCC1CC(OC(c1ccccc1)c1ccccc1)C2 (stereo not given)
inactive: S. cerevisiae deletion strains, locus YJR043C, strain POL32, stronger effect = lower value 0.95 | S. cerevisiae deletion strains, locus YKL009W, strain mrt4, stronger effect = lower value 0.918 | S. cerevisiae deletion strains, locus YKL068W, stronger effect = lower value 0.986 | S. cerevisiae deletion strains, locus YKL085W, strain MDH1 (second series), stronger effect = lower value 0.978 | S. cerevisiae deletion strains, locus YKL085W, strain MDH1, stronger effect = lower value 0.978 | S. cerevisiae deletion strains, locus YKL160W, strain elf1, stronger effect = lower value 1 | S. cerevisiae deletion strains, locus YKR001C, strain vps1, stronger effect = lower value 0.926 | S. cerevisiae deletion strains, locus YKR026C, strain gcn3, stronger effect = lower value 0.972 | S. cerevisiae deletion strains, locus YKR091W, strain srl3, stronger effect = lower value 0.971 | S. cerevisiae deletion strains, locus YLL001W, strain dnm1, stronger effect = lower value 1.01 | S. cerevisiae deletion strains, locus YLL026W, stronger effect = lower value 0.991 | S. cerevisiae deletion strains, locus YLL041C, strain sdh2, stronger effect = lower value 0.995 | S. cerevisiae deletion strains, locus YLR027C, strain aat2, stronger effect = lower value 0.989 | S. cerevisiae deletion strains, locus YLR039C, strain RIC1, stronger effect = lower value 0.795 | S. cerevisiae deletion strains, locus YLR058C, strain SHM2, stronger effect = lower value 0.91 | S. cerevisiae deletion strains, locus YLR102C, strain apc9, stronger effect = lower value 0.996 | S. cerevisiae deletion strains, locus YLR221C, strain rsa3, stronger effect = lower value 0.985 | S. cerevisiae deletion strains, locus YLR258W, strain gsy2, stronger effect = lower value 0.982 | S. cerevisiae deletion strains, locus YLR262C, strain YPT6 (second series), stronger effect = lower value 1.04 | S. cerevisiae deletion strains, locus YLR262C, strain YPT6, stronger effect = lower value 0.647 | S. cerevisiae deletion strains, locus YLR268W, strain sec22, stronger effect = lower value 0.96 | S. cerevisiae deletion strains, locus YLR320W, strain mms22, stronger effect = lower value 0.951 | S. cerevisiae deletion strains, locus YLR342W, strain FKS1 (second series), stronger effect = lower value 0.842 | S. cerevisiae deletion strains, locus YLR342W, strain FKS1, stronger effect = lower value 0.997 | S. cerevisiae deletion strains, locus YLR357W, strain rsc2, stronger effect = lower value 0.958 | S. cerevisiae deletion strains, locus YLR370C, strain arc18, stronger effect = lower value 0.987 | S. cerevisiae deletion strains, locus YLR371W, strain rom2, stronger effect = lower value 0.969 | S. cerevisiae deletion strains, locus YLR384C, strain iki3, stronger effect = lower value 0.999 | S. cerevisiae deletion strains, locus YML016C, strain PPZ1, stronger effect = lower value 0.981 | S. cerevisiae deletion strains, locus YML032C, strain rad52, stronger effect = lower value 0.979 | S. cerevisiae deletion strains, locus YML120C, strain ndi1, stronger effect = lower value 0.985 | S. cerevisiae deletion strains, locus YML124C, strain tub3, stronger effect = lower value 0.993 | S. cerevisiae deletion strains, locus YMR058W, strain fet3, stronger effect = lower value 0.978 | S. cerevisiae deletion strains, locus YMR078C, strain ctf18, stronger effect = lower value 0.954 | S. cerevisiae deletion strains, locus YMR125W, strain sto1, stronger effect = lower value 0.963 | S. cerevisiae deletion strains, locus YMR129W, stronger effect = lower value 0.984 | S. cerevisiae deletion strains, locus YMR205C, strain PFK2, stronger effect = lower value 0.969 | S. cerevisiae deletion strains, locus YMR223W, strain ubp8, stronger effect = lower value 0.948 | S. cerevisiae deletion strains, locus YMR231W, strain pep5, stronger effect = lower value 1 | S. cerevisiae deletion strains, locus YMR263W, strain SAP30, stronger effect = lower value 1 | S. cerevisiae deletion strains, locus YMR307W, strain GAS1, stronger effect = lower value 0.807 | S. cerevisiae deletion strains, locus YNL067W, strain RPL9B, stronger effect = lower value 0.898 | S. cerevisiae deletion strains, locus YNL071W, strain lat1, stronger effect = lower value 0.964 | S. cerevisiae deletion strains, locus YNL128W, strain TEP1, stronger effect = lower value 0.925 | S. cerevisiae deletion strains, locus YNL175C, strain NOP13, stronger effect = lower value 1.03 | S. cerevisiae deletion strains, locus YNL197C, strain WHI3, stronger effect = lower value 1.03 | S. cerevisiae deletion strains, locus YNL209W, strain ssb2, stronger effect = lower value 0.981 | S. cerevisiae deletion strains, locus YNL224C, strain SQS1, stronger effect = lower value 1.01 | S. cerevisiae deletion strains, locus YNL248C, strain rpa49, stronger effect = lower value 0.969 | S. cerevisiae deletion strains, locus YNL250W, strain rad50, stronger effect = lower value 0.971 | S. cerevisiae deletion strains, locus YNL271C, strain bni1, stronger effect = lower value 0.967 | S. cerevisiae deletion strains, locus YNL298W, strain CLA4, stronger effect = lower value 0.95 | S. cerevisiae deletion strains, locus YNL307C, strain MCK1, stronger effect = lower value 0.91 | S. cerevisiae deletion strains, locus YNL322C, strain KRE1 (second series), stronger effect = lower value 0.98 | S. cerevisiae deletion strains, locus YNL322C, strain KRE1, stronger effect = lower value 0.973 | S. cerevisiae deletion strains, locus YNR049C, strain mso1, stronger effect = lower value 0.984 | S. cerevisiae deletion strains, locus YNR052C, strain pop2, stronger effect = lower value 0.972 | S. cerevisiae deletion strains, locus YOL006C, strain TOP1, stronger effect = lower value 0.597 | S. cerevisiae deletion strains, locus YOL012C, strain htz1 1 | S. cerevisiae deletion strains, locus YOL147C, strain pex11, stronger effect = lower value 0.985 | S. cerevisiae deletion strains, locus YOR001W, strain rrp6, stronger effect = lower value 0.99 | S. cerevisiae deletion strains, locus YOR061W, strain CKA2, stronger effect = lower value 0.979 | S. cerevisiae deletion strains, locus YOR069W, strain VPS5, stronger effect = lower value 0.971 | S. cerevisiae deletion strains, locus YOR070C, strain gyp1, stronger effect = lower value 0.989 | S. cerevisiae deletion strains, locus YOR080W, strain dia2, stronger effect = lower value 0.989 | S. cerevisiae deletion strains, locus YOR083W, strain WHI5 (second series), stronger effect = lower value 0.998 | S. cerevisiae deletion strains, locus YOR083W, strain WHI5, stronger effect = lower value 0.998 | S. cerevisiae deletion strains, locus YOR106W, strain vam3, stronger effect = lower value 1 | S. cerevisiae deletion strains, locus YOR136W, strain idh2, stronger effect = lower value 0.972 | S. cerevisiae deletion strains, locus YOR144C, strain elg1, stronger effect = lower value 0.993 | S. cerevisiae deletion strains, locus YOR265W, strain rbl2, stronger effect = lower value 0.988 | S. cerevisiae deletion strains, locus YOR270C, strain vph1, stronger effect = lower value 0.943 | S. cerevisiae deletion strains, locus YOR290C, strain snf2, stronger effect = lower value 0.967 | S. cerevisiae deletion strains, locus YOR316C, strain cot1, stronger effect = lower value 0.986 | S. cerevisiae deletion strains, locus YPL051W, strain arl3, stronger effect = lower value 0.995 | S. cerevisiae deletion strains, locus YPL078C, strain atp4, stronger effect = lower value 0.998 | S. cerevisiae deletion strains, locus YPL106C, strain sse1, stronger effect = lower value 0.912 | S. cerevisiae deletion strains, locus YPL240C, strain hsp82, stronger effect = lower value 0.995 | S. cerevisiae deletion strains, locus YPL241C, strain CIN2, stronger effect = lower value 0.999 | S. cerevisiae deletion strains, locus YPR119W, strain clb2, stronger effect = lower value 0.973 | S. cerevisiae deletion strains, locus YPR141C, strain kar3, stronger effect = lower value 0.966 | S. cerevisiae deletion strains, locus YPR163C, strain tif3, stronger effect = lower value 0.952 | S. cerevisiae deletion strains, locus YPR167C, strain met16, stronger effect = lower value 0.965 | S. cerevisiae deletion strains, strain wtn01, stronger effect = lower value 0.977
active: S. cerevisiae deletion strains, locus YJR075W, strain HOC1, stronger effect = lower value 0.847 | S. cerevisiae deletion strains, locus YLR330W, strain CHS5, stronger effect = lower value 0.809 | S. cerevisiae deletion strains, locus YLR418C, strain cdc73, stronger effect = lower value 0.814 | S. cerevisiae deletion strains, locus YNL233W, strain BNI4, stronger effect = lower value 0.766 | S. cerevisiae deletion strains, locus YOR184W, strain ser1, stronger effect = lower value 0.774 | S. cerevisiae strains, strain wild type, stronger effect = lower value 0.882

Source: PubChem BioAssay AID1159580 (chemical genetic matrix, 2015)
